The list is not random: actives were taken first. Their share in the collection is about 19%.
HT1080 IDH1KD tx: HT-1080 IDH1 knockdown cell toxicity (counter line); HT-1080 IDH1 knockdown viability, ATP luminescence, 48 h; AID 686971; hit rate 2% among 360,000; Potency, µM (top dose mostly 46.1 µM), hits mostly cytotoxic
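% activity derives from luminescence (CellTiter-Glo), normalised to DMSO and no-cell wells. HT-1080-IDH1KD cells, 750/well, had 48 h compound exposure at 37 °C.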
DT40 TDP1 no CPT: qHTS for Inhibitors of human tyrosyl-DNA phosphodiesterase 1 (TDP1): qHTS in cells in absence of CPT; DT40 Tdp1-/- hTDP1 cells, no CPT, ATP luminescence, 48 h; hit rate 15% among 420,000; Potency, µM (titrated, usually from 46.2 µM), hits mostly inhibitors; note: nearly all actives have a fitted effect of over 55% in size
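A cellular qHTS used chicken DT40 cells lacking endogenous Tdp1 but carrying stably transfected human TDP1. Compounds were applied without camptothecin, and cell growth kinetics were judged by ATP-dependent luminescence after ≥48 hr.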
IL-1B inflam inh: blocks inflammasome-driven IL-1 beta release. THP-1 LPS/ATP IL-1B secretion, AlphaLISA, 16 h; active compounds read low. activity change, % at 57.5 µM. hit rate 4.7% among 360,000; in the data active = activity change below about -50%; inconclusive = mostly about -30% to -49%
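Secreted IL-1B measured by AlphaLISA bead assay after 16 h compound exposure of THP-1 cells; compounds (final up to 57.5 uM) added 1 h before LPS (250 ng/mL) and ATP (1.25 mM) stimulation; lower signal means less secretion.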
HT1080NT lethal: kills 2HG-producing HT-1080-NT fibrosarcoma cells; AID 686970; Potency, µM (top dose mostly 46.1 µM), most hits filed as cytotoxic; hit rate 1.6% among 360,000; HT-1080-NT fibrosarcoma viability, CellTiter-Glo ATP luminescence, 48 h;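 note: NT is the 2HG producing partner of a matched IDH1 knockdown line; nearly all actives have a fitted effect of over 55% in size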
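Viability of the 2HG-overproducing fibrosarcoma line after 48 hours of compound exposure at 37 degrees C was determined by luminescence with CellTiter-Glo, and concentration-effect curves were then fitted and categorized.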
DT40 TDP1 CPT: DT40-hTDP1 cell growth loss with CPT; chicken DT40 Tdp1-/-;hTDP1 cells + 20 nM CPT, ATP luminescence, 48 h; Potency, µM (series often up to 46.2 µM), usual class: inhibitors; hit rate 12% among 420,000; note: nearly all actives have a fitted effect of over 55% in size
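Chicken DT40 Tdp1-/- cells complemented with human TDP1, 400 cells/well, exposed to compounds plus 20 nM camptothecin for at least 48 h at 37 C; viability read as ATP content by CellTiter-Glo luminescence.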
Numbers stand for hits; - = inactive; ? = inconclusive; . = no result given; [ ] = another dose, or the depositor's remark. Unless noted, calls come from the whole dose curve; as a rule, active = well fitted curve in the direction sought with a large enough effect; inconclusive = small, poorly fitted or top-dose-only effect, or another doubt; inactive = no such curve, though single readings can be large; an effect the other way counts as inactive or inconclusive.

SMILES	HT1080 IDH1KD tx	DT40 TDP1 no CPT	IL-1B inflam inh	HT1080NT lethal	DT40 TDP1 CPT
Cn1c(=O)c2c(nc(SCCN3CCOCC3)n2Cc2ccccc2Cl)n(C)c1=O	-	?	?	-	?
Cc1cccc(COCC(Cc2ccccc2)N2CCN(C(=O)c3ccc(Cl)c(Cl)c3)CCC2=O)c1 (centres undefined)	?	?	-73.6	-	20.6µM
O=C(CN1C(=O)NC2(CCCCC2)C1=O)Nc1ccc(F)cc1	-	-	-	-	-
CN1CCN(c2nc(-c3ccncc3)nc3ccccc23)CC1	?	?	-57	?	?
CCCNC(=O)NC1C(NC(=O)NCCC)N(C)C(=O)N1C (centres undefined)	-	-	-	-	-
CC(=O)c1cc(CN2CCN(C(C)C)C(CCO)C2)cs1 (centres undefined)	-	?	-	-	-
Oc1ccc2cc(Br)ccc2c1CN1CCCC1	-	23.1µM	-57.5	-	-
O=C(CSc1nc(=O)n2ccccc2n1)N1N=C(c2cccs2)CC1c1ccc(F)cc1 (centres undefined)	-	?	-	-	-
COc1ccc(C2=Nc3ccccc3N(C(=O)c3ccncc3)C2C(=O)NC(C)C)cc1 (centres undefined)	-	-	-	-	?
CCN1CCCC1CN(Cc1cc2cc(C)cc(C)c2[nH]c1=O)C(=O)Nc1ccccc1OC (centres undefined)	?	21µM	?	-	13µM
C[C@H](NC(=O)c1[nH]cnc1C(=O)Nc1cccc(Cl)c1)c1ccccc1	-	16.4µM	-	?	?
Cc1cc(C)cc(NS(=O)(=O)c2ccc3[nH]cc(C(=O)N4CCc5ccccc54)c(=O)c3c2)c1	23µM	?	-	23µM	?
COc1ccc(C(CNC(=O)CCNS(=O)(=O)c2ccc(Br)cc2)N2CCCC2)cc1 (centres undefined)	-	?	-	-	?
CCCN(CCC)C(=O)C1CCN(c2cc(C)nc3c(-c4ccc(OC)c(OC)c4)c(C)nn23)CC1	-	16µM	-	-	18µM
Cc1nc2ccccc2cc1OCc1ccccc1	-	16µM	-	-	12µM
Cc1ccccc1-n1c(SCC(=O)NC(N)=O)nc2sc(-c3ccccc3)cc2c1=O	-	?	-	-	?
CCC(CC)NC(=O)CCCSc1nc2ccccc2[nH]1	-	?	-	-	-
COc1ccccc1OCCCN1CCC(C(O)(c2ccccc2)c2ccccc2)CC1	16µM	21µM	-54	21µM	?
CC(NC(=O)c1ccc2c(=O)n3c(nc2c1)CCC3)c1ccc(S(N)(=O)=O)cc1 (centres undefined)	-	-	-	-	-
CCC(=O)NS(=O)(=O)c1ccc(-c2c(-c3ccccc3)noc2C)cc1	.	-	.	.	-
COC(=O)C1OC(=O)C2OC23[C@]2(C)C(O)CC4C(C)(C)C(OC(C)=O)CC(OC(C)=O)[C@@]4(C)C2CC[C@@]13C (some centres undefined)	.	-	.	.	-
COc1ccc(NC(=O)CCS(=O)(=O)c2ccc3nc(C)sc3c2)cc1OC	-	-	-	-	-
CCOC(=O)C1=C(c2ccccc2)NC(SCC(=O)Nc2ccccc2C)=C(C#N)C1c1ccco1 (centres undefined)	-	?	-	-	-
O=C1CCC(C(=O)OCc2cc(=O)oc3ccc4ccccc4c23)=NN1	-	-	-	-	-
O=C(CCl)N(O)c1ccc(C=Cc2ccccc2)cc1	-	0.21µM	-77	-	0.13µM
SMILES	HT1080 IDH1KD tx	DT40 TDP1 no CPT	IL-1B inflam inh	HT1080NT lethal	DT40 TDP1 CPT
Cn1nnnc1SCC(=O)Nc1cc(S(=O)(=O)N2CCCCC2)ccc1Cl	-	23.1µM	-	-	18.4µM
COc1ccc(-c2ccc(C(=O)Nc3cccc(Oc4ccccc4)c3)c3occc23)c(C)c1	-	16µM	-	-	23µM
CC(=O)c1sc(=S)n(-c2ccccc2)c1C	-	-	-	-	-
O=C(Nc1ccccc1Cl)OC1CCCCC1	-	?	-	-	-
COc1ccc(-c2cc3nc(C4CCN(C(=O)OC(C)(C)C)CC4)c(C(=O)O)cn3n2)cc1	-	?	-	-[9.24 µM]	?
O=C(c1ccccc1F)n1c2c(c3ccccc31)CCCC2	15µM	?	-	?	23µM
O=C(NCCC1=CCCCC1)C1CCN(S(=O)(=O)c2ccc(Br)s2)CC1	-	20.6µM	-	-	20.6µM
CCOC(=O)c1cn(Cc2ccc(C)cc2)c2cc(F)ccc2c1=O	-	-	-	-	?
CCCCCn1c(=O)[nH]c2cc(C(=O)N3CCN(Cc4ccc5c(c4)OCO5)CC3)ccc2c1=O	?	10.3µM	-	-	4.61µM
COc1ccc(C(=O)CSc2nnc(Cn3cnc4ccccc43)o2)cc1	-	16µM	?	-	8.2µM
O=c1[nH]c(SCCOc2ccccc2F)nc2ccccc12	-	6.5µM	-	-	-
O=C(NNCS(=O)(=O)O)c1ccncc1	.	-	.	.	-
C[N+](C)(C)CCC(=O)N1C/C(=C/c2ccccc2)C(=O)/C(=C\c2ccccc2)C1	4.11µM	0.92µM	-98.5	?	0.651µM
Cc1nc(NC(=O)c2ccccc2)sc1-c1csc(Nc2ccc(C(=O)O)cc2)n1	-	12µM	?	-	21µM
CCn1c(SCC(=O)NC2CCCCC2)nnc1-c1ccccc1F	-	-	-	-	-
CCC1CN(CC(=O)N(C)Cc2nc3ccccc3[nH]2)Cc2cc(OC)ccc2O1 (centres undefined)	.	-	.	.	-[9.04 µM]
Cc1cc(C)c(CSc2ncnc3nc[nH]c23)c(C)c1	-	-	-	-	-
COc1ccc2c(C(=O)NCCCCO)c(-c3ccc(S(C)(=O)=O)cc3)sc2c1	-	-	-	-	?
CCNC(=O)/C(C#N)=C/c1c(N2CCCCCC2)nc2c(C)cccn2c1=O	-	23.1µM	?	-	?
C/C(=N\NC(=O)c1ccc(-c2ccccc2)cc1)C1C(=O)c2ccccc2C1=O	-	21µM	-	-	21µM
N#C/C(=C\c1cccc(Oc2ccccc2)c1)C(=O)N1CCOCC1	?	?	-99.8	?	?
CCN(CC)CCNC(=O)c1ccc(NC(=O)/C=C/c2ccc3ccccc3n2)cc1	-	?	.	-	?
CCOc1ccc(Nc2nc(N3CCCC3)nc(N3CCN(c4ccc(OC)cc4)CC3)n2)cc1	-	16µM	-	-	?
CCCN1C(=O)C(=O)c2cc(C)ccc21	?	3.26µM	-	?	2.06µM
Cc1ccc(/C=N/N2C(=S)SC(C)(C)C2N(O)C(=O)Nc2ccc([N+](=O)[O-])cc2)cc1 (centres undefined)	-	18.4µM	-70.5	-	?
CC(=O)c1cccc(NC(=O)C2CCCN(S(=O)(=O)c3cccc4cccnc34)C2)c1 (centres undefined)	-	?	-	-	20.6µM
CCOC(=O)C(NC(=O)c1ccccc1)(Nc1nnc(C)s1)C(F)(F)F (centres undefined)	-	-	-	-	-
